Source: PubChem BioAssay (EPA / NIEHS)
Results filed as inconclusive are left out. The source made the active and inactive calls. How the source made its calls: active means hit-call score of the fitted dose curve at least 0.9, where 1 is the maximum; inconclusive means response in the unintended direction; inactive means score below 0.9.

Molecular target: human Protein Tyrosine Phosphatase Non-receptor Type 6 (PTPN6), PTPN6 (gene 5777) (UniProt P29350)
Assay: NVS_ENZ_hPTPN6: NovaScreen (NVS) Enzymatic Assay for human Protein Tyrosine Phosphatase Non-receptor Type 6 (PTPN6) (AID 2283210)
Summary of the method: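 Recombinant human PTPN6 from SF9 cells, enzyme activity followed by fluorescence after mobility-shift separation of substrate and product at 1.33 h. Chemicals first tested at a single 25 uM in duplicate, then confirmed across concentration series; loss of signal relative to DMSO.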

Sequence of human Protein Tyrosine Phosphatase Non-receptor Type 6 (PTPN6), PTPN6 (gene 5777) (P29350 whole entry, looked up): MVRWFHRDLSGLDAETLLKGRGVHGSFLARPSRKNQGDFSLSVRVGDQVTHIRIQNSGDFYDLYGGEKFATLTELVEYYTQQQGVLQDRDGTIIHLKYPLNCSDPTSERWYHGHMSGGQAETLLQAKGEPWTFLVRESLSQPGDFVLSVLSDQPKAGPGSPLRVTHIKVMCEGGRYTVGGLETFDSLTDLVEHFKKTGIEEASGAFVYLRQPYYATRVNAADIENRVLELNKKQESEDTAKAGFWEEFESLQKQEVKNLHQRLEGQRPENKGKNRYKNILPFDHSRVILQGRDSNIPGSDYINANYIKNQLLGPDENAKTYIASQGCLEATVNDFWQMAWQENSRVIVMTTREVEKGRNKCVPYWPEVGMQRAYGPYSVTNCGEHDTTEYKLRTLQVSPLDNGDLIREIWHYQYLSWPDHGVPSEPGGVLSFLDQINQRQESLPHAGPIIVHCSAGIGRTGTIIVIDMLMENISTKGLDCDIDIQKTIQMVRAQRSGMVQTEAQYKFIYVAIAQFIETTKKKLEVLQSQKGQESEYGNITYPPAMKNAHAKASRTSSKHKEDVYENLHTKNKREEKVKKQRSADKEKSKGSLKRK

SMILES | outcome
c1ccc2occc2c1 | inactive
COc1ccc(C(=O)Nc2nc3ccccc3c(NCc3ccccc3)c2C#N)cc1 | inactive
CN(C)C(=O)NC1(c2ccccc2)CCN(CC[C@@]2(c3ccc(F)c(F)c3)CN(C(=O)c3ccccc3)CCO2)CC1 | inactive
CC(COCC(C)OC(=O)c1ccccc1)OC(=O)c1ccccc1 (configuration not stated) | inactive
CCCCCCC(C=O)=Cc1ccccc1 | inactive

Molecular target: human Rho Associated Coiled-coil Containing Protein Kinase 1 (ROCK1), ROCK1 (gene 6093) (UniProt Q13464)
Assay: NVS_ENZ_hROCK1: NovaScreen (NVS) Enzymatic Assay for human Rho Associated Coiled-coil Containing Protein Kinase 1 (ROCK1) (AID 2283214)
Summary of the method: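 Compounds first run in duplicate at 25 uM against recombinant human ROCK1, then followed in concentration series. Kinase activity was read 1 h post-dosing by fluorescence with mobility-shift separation, as signal loss relative to DMSO.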

SMILES | outcome
O=C(Oc1ccccc1)c1cccc(C(=O)Oc2ccccc2)c1 | inactive
CN(C)C(=O)NC1(c2ccccc2)CCN(CCC[C@]2(c3ccc(Cl)c(Cl)c3)CCCN(C(=O)c3ccccc3)C2)CC1 | inactive
N[C@@H](Cc1c[nH]c2ccccc12)C(=O)O | inactive
CC(C)c1cccc(C(C)C)c1 | inactive
O=C(N[C@@H](c1ccccc1)[C@@H]1CCCCN1)c1cccc(C(F)(F)F)c1Cl | inactive

Molecular target: human Protein Tyrosine Phosphatase Receptor Type M (PTPRM), PTPRM (gene 5797) (UniProt P28827)
Assay: NVS_ENZ_hPTPRM: NovaScreen (NVS) Enzymatic Assay for human Protein Tyrosine Phosphatase Receptor Type M (PTPRM) (AID 2283215)
Summary of the method: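 Read-out is fluorescence after electrophoretic separation of substrate and product, taken 1.33 h post-dosing with recombinant enzyme. Compounds screened at 25 uM in duplicate, then concentration series for actives; activity as signal loss relative to DMSO.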

Sequence of human Protein Tyrosine Phosphatase Receptor Type M (PTPRM), PTPRM (gene 5797) (P28827 whole entry, looked up): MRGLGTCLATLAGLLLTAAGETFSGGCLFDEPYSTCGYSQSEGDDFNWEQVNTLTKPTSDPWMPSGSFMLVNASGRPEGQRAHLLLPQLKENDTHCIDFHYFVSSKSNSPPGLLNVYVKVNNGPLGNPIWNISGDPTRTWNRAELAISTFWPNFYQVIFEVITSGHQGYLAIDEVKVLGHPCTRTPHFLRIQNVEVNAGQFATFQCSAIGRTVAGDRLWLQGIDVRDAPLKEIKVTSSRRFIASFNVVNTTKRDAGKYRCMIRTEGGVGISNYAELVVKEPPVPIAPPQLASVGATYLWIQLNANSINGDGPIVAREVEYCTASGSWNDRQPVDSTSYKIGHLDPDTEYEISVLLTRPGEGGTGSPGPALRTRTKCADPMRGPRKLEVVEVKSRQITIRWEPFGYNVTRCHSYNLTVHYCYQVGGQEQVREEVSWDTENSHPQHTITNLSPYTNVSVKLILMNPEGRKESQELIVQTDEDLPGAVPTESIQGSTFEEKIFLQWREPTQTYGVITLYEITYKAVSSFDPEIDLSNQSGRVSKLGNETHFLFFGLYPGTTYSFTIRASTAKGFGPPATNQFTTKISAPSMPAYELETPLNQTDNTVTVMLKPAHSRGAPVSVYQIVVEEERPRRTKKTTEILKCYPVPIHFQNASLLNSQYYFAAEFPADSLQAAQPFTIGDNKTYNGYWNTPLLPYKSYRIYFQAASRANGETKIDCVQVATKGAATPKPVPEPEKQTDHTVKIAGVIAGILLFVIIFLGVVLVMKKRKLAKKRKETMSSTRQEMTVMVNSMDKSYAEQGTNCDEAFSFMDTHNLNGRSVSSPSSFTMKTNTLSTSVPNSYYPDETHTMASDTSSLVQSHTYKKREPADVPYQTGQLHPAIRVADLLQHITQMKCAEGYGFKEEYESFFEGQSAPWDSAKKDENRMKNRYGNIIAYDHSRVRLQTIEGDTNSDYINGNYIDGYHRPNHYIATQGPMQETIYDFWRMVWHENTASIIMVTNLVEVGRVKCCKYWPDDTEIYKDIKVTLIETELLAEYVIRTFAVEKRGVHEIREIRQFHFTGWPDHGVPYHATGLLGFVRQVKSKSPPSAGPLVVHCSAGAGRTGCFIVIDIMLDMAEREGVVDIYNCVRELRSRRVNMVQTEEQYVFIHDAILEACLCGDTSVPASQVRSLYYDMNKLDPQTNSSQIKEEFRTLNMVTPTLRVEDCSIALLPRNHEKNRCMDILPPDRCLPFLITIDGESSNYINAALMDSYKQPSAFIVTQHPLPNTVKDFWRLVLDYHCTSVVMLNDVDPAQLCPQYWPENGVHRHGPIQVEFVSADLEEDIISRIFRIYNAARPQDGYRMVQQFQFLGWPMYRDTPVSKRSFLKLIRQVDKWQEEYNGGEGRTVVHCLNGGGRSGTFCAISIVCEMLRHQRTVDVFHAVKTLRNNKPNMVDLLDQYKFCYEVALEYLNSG

SMILES | outcome
CCCCOC(=O)CCCCC(=O)OCCCC | inactive
COc1ccc(OC(F)(F)F)cc1CN[C@H]1CCCN[C@H]1c1ccccc1 | inactive
O=C1NC(=O)C(c2ccccc2)(c2ccccc2)N1 | inactive

Molecular target: human Sirtuin 2 (SIRT2), SIRT2 (gene 22933) (UniProt Q8IXJ6)
Assay: NVS_ENZ_hSIRT2: NovaScreen (NVS) Enzymatic Assay for human Sirtuin 2 (SIRT2) (AID 2283217)
Summary of the method: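 Single-point duplicate screen at 25 uM, then concentration-response (max 50 uM) for chemicals passing threshold. Enzyme activity of recombinant human SIRT2 measured after 1 hr by fluorescence with mobility-shift separation of product; DMSO baseline.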

Sequence of human Sirtuin 2 (SIRT2), SIRT2 (gene 22933) (Q8IXJ6 whole entry, looked up): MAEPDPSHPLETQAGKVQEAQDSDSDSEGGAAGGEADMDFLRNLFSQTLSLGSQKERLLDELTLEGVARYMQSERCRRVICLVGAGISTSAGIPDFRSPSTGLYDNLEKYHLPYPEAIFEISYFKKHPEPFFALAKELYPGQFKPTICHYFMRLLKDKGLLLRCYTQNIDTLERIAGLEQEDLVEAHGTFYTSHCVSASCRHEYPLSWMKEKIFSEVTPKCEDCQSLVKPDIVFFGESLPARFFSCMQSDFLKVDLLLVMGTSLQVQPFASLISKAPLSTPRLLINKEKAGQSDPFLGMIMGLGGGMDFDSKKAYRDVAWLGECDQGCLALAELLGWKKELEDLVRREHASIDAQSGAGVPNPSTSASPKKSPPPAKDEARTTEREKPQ

SMILES | AC50 | outcome
CN(C)C(=O)NC1(c2ccccc2)CCN(CCC[C@]2(c3ccc(Cl)c(Cl)c3)CCCN(C(=O)c3ccccc3)C2)CC1 | 1.69 µM (active) | 
CCN(CC)CCOc1ccc(C(=C(Cl)c2ccccc2)c2ccccc2)cc1 | 21 µM (active) | 
Cc1occc(=O)c1O |  | inactive
O=C(N[C@@H](c1ccccc1)[C@@H]1CCCCN1)c1cccc(C(F)(F)F)c1Cl |  | inactive
C=CCc1ccc(OC)c(OC)c1 |  | inactive

Molecular target: human Sirtuin 1 (SIRT1), SIRT1 (gene 23411) (UniProt Q96EB6)
Assay: NVS_ENZ_hSIRT1: NovaScreen (NVS) Enzymatic Assay for human Sirtuin 1 (SIRT1) (AID 2283219)
Description: (§1) NVS_ENZ_hSIRT1 is a biochemical, single-readout assay that uses extracted gene-proteins in a cell-free assay. Measurements were taken 1 hour after chemical dosing in a 384-well plate.NVS_ENZ_hSIRT1 is one of one assay component(s) measured or calculated from the NVS_ENZ_hSIRT1 assay. It is designed to make measurements of enzyme activity, a form of enzyme reporter, as detected with fluorescence intensity signals by Fluorescence and electrophoretic mobility shift technology.Data from the assay component NVS_ENZ_hSIRT1 was analyzed into 1 assay endpoint. This assay endpoint, NVS_ENZ_hSIRT1, was analyzed in the positive analysis fitting direction relative to DMSO as the negative control and baseline of activity. Using a type of enzyme reporter, loss-of-signal activity can be used to understand changes in the enzymatic activity as they relate to the gene SIRT1. Furthermore, this assay endpoint can be referred to as a primary readout, because this assay has produced multiple assay endpoints where this one serves a enzymatic activity function. To generalize the intended target to other relatable targets, this assay endpoint is annotated to the hydrolase intended target family, where the subfamily is protein deacetylase.
Binding assays used specific radioligands (tritiated, iodinated) with non-radioactive competitive displacement ligands in agonist or antagonist protocols (as indicated) and various reference compounds and inhibitors to titrate specific binding to receptors and transporters. Most enzyme assays (CYPs, kinases, phosphatases, proteases, HDACs) used recombinant protein and specific substrates (fluorescence mostly, some colorimetric and radioactive) and inhibitors, followed by a biochemical separation of substrate and product. All assays for the biochemical HTS were initially run in duplicate at a single concentration (10 uM for CYP450 assays and 25 uM for all others). Assay-chemical combinations meeting a pre-defined threshold (e.g., 30% inhibition and other criteria defined below) were then run in singleton concentration-response format with maximum concentration of 20 uM for CYPs and 50 uM for all others. Each assay was run with positive and negative controls, and concurrent controls on every plate. The follow-up (secondary) screen tested active chemical-pairs in concentration series, as well as a few additional assays not tested in the primary screen, some selected negative inactives, and several cases re-run in the concentration series for confirmatory purposes.

Sequence of human Sirtuin 1 (SIRT1), SIRT1 (gene 23411) (Q96EB6 whole entry, looked up): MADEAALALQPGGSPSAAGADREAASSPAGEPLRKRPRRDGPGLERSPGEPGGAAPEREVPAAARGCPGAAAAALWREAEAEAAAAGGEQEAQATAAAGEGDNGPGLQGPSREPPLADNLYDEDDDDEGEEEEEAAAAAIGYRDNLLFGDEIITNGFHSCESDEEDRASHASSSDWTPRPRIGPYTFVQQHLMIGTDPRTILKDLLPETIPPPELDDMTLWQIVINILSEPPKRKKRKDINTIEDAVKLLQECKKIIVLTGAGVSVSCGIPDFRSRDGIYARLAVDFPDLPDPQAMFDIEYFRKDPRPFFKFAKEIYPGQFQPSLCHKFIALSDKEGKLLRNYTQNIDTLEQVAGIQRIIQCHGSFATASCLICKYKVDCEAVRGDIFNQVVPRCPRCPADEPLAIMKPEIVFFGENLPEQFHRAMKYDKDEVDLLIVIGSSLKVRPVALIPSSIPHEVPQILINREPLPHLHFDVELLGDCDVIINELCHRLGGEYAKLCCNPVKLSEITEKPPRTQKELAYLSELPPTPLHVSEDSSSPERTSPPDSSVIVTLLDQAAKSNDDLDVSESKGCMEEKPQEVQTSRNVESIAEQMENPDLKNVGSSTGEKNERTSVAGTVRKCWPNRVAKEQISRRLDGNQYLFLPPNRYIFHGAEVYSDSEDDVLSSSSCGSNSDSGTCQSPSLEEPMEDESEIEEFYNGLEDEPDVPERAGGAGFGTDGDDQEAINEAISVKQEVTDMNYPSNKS

SMILES | outcome
CC(C)(O)c1ccc(CNC(=O)c2cccnc2Oc2ccc(F)cc2)cc1 | inactive
O=C(Oc1ccccc1)c1cccc(C(=O)Oc2ccccc2)c1 | inactive
N[C@@H](Cc1c[nH]c2ccccc12)C(=O)O | inactive
COC(=O)CCC(=O)OC | inactive
CC1=C(C)S(=O)(=O)CCS1(=O)=O | inactive
Cc1cc(SC2=C(O)C[C@@](CCc3ccc(N)cc3)(C(C)C)OC2=O)c(C(C)(C)C)cc1CO | inactive

Molecular target: human Sirtuin 3 (SIRT3), SIRT3 (gene 23410) (UniProt Q9NTG7)
Assay: NVS_ENZ_hSIRT3: NovaScreen (NVS) Enzymatic Assay for human Sirtuin 3 (SIRT3) (AID 2283222)
Summary of the method: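 Cell-free enzyme assay with recombinant protein and fluorescent substrate, product separated by electrophoretic mobility shift; read 1 hour after dosing. Screened in duplicate at 25 uM, then singleton concentration-response up to 50 uM; loss of signal versus DMSO.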

Sequence of human Sirtuin 3 (SIRT3), SIRT3 (gene 23410) (Q9NTG7 whole entry, looked up): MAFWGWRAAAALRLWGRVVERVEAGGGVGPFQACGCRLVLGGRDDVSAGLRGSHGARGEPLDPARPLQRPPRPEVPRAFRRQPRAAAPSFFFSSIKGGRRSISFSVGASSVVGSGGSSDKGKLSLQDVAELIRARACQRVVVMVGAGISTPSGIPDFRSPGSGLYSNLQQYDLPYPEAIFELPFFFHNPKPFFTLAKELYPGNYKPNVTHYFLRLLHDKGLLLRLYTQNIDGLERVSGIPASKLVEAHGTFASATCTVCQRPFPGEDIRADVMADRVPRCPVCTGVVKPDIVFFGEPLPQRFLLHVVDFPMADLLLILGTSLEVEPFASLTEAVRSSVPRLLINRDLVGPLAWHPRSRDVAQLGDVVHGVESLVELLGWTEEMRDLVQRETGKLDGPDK

SMILES | outcome | AC50
COC(=O)CCC(=O)OC | inactive | 
O=C1NC(=O)C(c2ccccc2)(c2ccccc2)N1 | inactive | 
CCN(CC)CCOc1ccc(C(=C(Cl)c2ccccc2)c2ccccc2)cc1 | inactive | 
CC(C)OC(=O)C(C)(C)Oc1ccc(C(=O)c2ccc(Cl)cc2)cc1 |  | 8.69 µM (active)
O=C(N[C@@H](c1ccccc1)[C@@H]1CCCCN1)c1cccc(C(F)(F)F)c1Cl | inactive | 

Molecular target: human SRC Proto-Oncogene, Non-receptor Tyrosine Kinase (SRC), SRC (gene 6714) (UniProt P12931)
Assay: NVS_ENZ_hSRC: NovaScreen (NVS) Enzymatic Assay for human SRC Proto-Oncogene, Non-receptor Tyrosine Kinase (SRC) (AID 2283223)
Description: as §1, with “NVS_ENZ_hSRC” for “NVS_ENZ_hSIRT1”, “plate.NVS_ENZ_hSRC” for “plate.NVS_ENZ_hSIRT1”, “NVS_ENZ_hSRC,” for “NVS_ENZ_hSIRT1,”, “SRC.” for “SIRT1.”, “kinase” for “hydrolase”, “non-receptor tyrosine kinase.” for “protein deacetylase.”
Binding assays used specific radioligands (tritiated, iodinated) with non-radioactive competitive displacement ligands in agonist or antagonist protocols (as indicated) and various reference compounds and inhibitors to titrate specific binding to receptors and transporters. Most enzyme assays (CYPs, kinases, phosphatases, proteases, HDACs) used recombinant protein and specific substrates (fluorescence mostly, some colorimetric and radioactive) and inhibitors, followed by a biochemical separation of substrate and product. All assays for the biochemical HTS were initially run in duplicate at a single concentration (10 uM for CYP450 assays and 25 uM for all others). […]

Sequence of human SRC Proto-Oncogene, Non-receptor Tyrosine Kinase (SRC), SRC (gene 6714) (P12931 whole entry, looked up): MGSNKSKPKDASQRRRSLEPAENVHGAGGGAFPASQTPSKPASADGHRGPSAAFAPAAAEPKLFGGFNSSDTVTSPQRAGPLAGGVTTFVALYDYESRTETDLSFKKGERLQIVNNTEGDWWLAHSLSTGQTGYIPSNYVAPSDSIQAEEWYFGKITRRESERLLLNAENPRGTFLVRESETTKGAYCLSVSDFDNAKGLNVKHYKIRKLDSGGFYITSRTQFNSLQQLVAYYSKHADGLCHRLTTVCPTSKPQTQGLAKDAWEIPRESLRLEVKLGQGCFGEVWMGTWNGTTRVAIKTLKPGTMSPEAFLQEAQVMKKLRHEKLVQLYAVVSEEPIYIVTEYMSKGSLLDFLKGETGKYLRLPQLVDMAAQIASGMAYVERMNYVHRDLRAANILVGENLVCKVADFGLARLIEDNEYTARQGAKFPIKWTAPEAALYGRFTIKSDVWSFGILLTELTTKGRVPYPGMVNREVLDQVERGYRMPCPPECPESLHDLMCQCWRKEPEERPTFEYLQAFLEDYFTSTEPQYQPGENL

SMILES | outcome | AC50
CC(=O)O | inactive | 
CCCCc1nc2cccnc2n1Cc1ccc(-c2ccccc2-c2nnn[nH]2)cc1 | inactive | 
CCCCCCCCCCCCCCOS(=O)(=O)O |  | 37.1 µM (active)
